Shown are actives, neighbours in structure and some others; about 2.1% of the full set was active somewhere.
aSyn yeast inh: rescues yeast growth from alpha-synuclein toxicity | 370,000 tested, 0.14% active | Yeast expressing alpha-synuclein, growth rescue, BacTiter-Glo, 24 h | Potency, µM (titrated, usually from 46.1 µM), without a hit: at the highest dose growth rescue (activation), usual class: activators; further: % of control where 0% means no effect; nearly all actives have a fitted effect of over 65% in size
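Screening used galactose-induced yeast with toxic alpha-synuclein levels, exposed to compound for 24 hr at 30 deg C. Cell growth, read with BacTiter-Glo luminescence, gave the measured signal.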
FUS yeast rescue: rescues growth of FUS-expressing yeast; S. cerevisiae FUS-expressing, growth rescue, OD600, 24 h; Potency, µM (highest dose often 76.6 µM), actives largely listed as activators; 390,000 tested, 0.24% active; AID 1347120;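 further: plate controls were DMSO vehicle for no effect and reference control for full effect; nearly all actives have a fitted effect of over 55% in size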
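S. cerevisiae expressing FUS from galactose induction served as the toxicity model. Growth after 24hr at 30C, read as absorbance at 600 nm, indicates suppression of toxicity; compounds dosed at several concentrations.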
TDP43 rescue: inhibitors of TDP-43 toxicity in yeast; Potency, µM (top dose mostly 46.1 µM), without a hit: at the highest dose growth rescue (activation), usual class: activators; 410,000 tested, 1.8% active; AID 652104; TDP-43 expressing yeast growth rescue, BacTiter-Glo, 24 h; further: % of control where 0% means no effect; nearly all actives have a fitted effect of over 50% in size
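Readout is BacTiter-Glo luminescence of cell growth, so inhibitors register as activators. TDP-43-expressing yeast at OD600=0.02 in galactose medium, after raffinose pregrowth to mid-log, were incubated with compound for 24 hr at 30 deg C.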
Abeta rescue: compounds reversing amyloid beta toxicity in yeast. 410,000 tested, 0.063% active. yeast expressing A-beta42, growth rescue, OD600, 48 h; response scale: 0% DMSO, 100% iron-clioquinol control. AID 1347071. Potency, µM (series often up to 46.1 µM), most hits filed as activators; further: nearly all actives have a fitted effect of over 55% in size
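Yeast A-beta toxicity model in growth medium with pinned compounds, 48 h at 30 C; growth read as absorbance at 600 nm. Normalized to FeCl3/clioquinol equimolar mix (positive) and DMSO (negative).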
Active calls of the source: *; ! = a repeat was not active; [ ] = another dose, or the depositor's remark. The call rests on the fitted dose curve; in most records, active means well fitted curve in the direction sought with a large enough effect; inconclusive means small, poorly fitted or top-dose-only effect, or another doubt; inactive means no such curve, though single readings can be large; an effect the other way counts as inactive or inconclusive. Potency means the concentration at half of the fitted maximal effect.

`CCOc1ccc(N(CC(=O)N2CCOCC2)S(=O)(=O)c2ccc(F)cc2)cc1` gave aSyn yeast inh -2.2%, FUS yeast rescue inactive, TDP43 rescue 7.9% and Abeta rescue inactive.
Screening COc1ccccc1OCCCn1cc(C#N)c2ccccc21 returned aSyn yeast inh 0.5%, FUS yeast rescue inactive, TDP43 rescue 35.5µM* and Abeta rescue inactive.
For COc1cc(/C=C/C(=O)OCC(=O)NCCC2=CCCCC2)ccc1O the results were aSyn yeast inh -2.5%, FUS yeast rescue inactive, TDP43 rescue -0.2% and Abeta rescue inactive.
COc1cc(SC)ccc1C(=O)N1CCN(c2ccccc2F)CC1 was read as aSyn yeast inh 1.2%, FUS yeast rescue inactive, TDP43 rescue 11.2µM* and Abeta rescue inactive.
For CC(=NCc1cccc(Cl)c1)c1nc(-c2ccco2)oc1O the results were aSyn yeast inh -1.6%, FUS yeast rescue inactive, TDP43 rescue 11.2µM* and Abeta rescue inactive.
`CCOc1ccc(C(=O)NCC(=O)N2CCN(Cc3ccccc3)CC2)cc1` gave aSyn yeast inh -11.6%, FUS yeast rescue inactive, TDP43 rescue -5.0% and Abeta rescue inactive.
For CN(C1CCCCC1)S(=O)(=O)c1cccc(C(=O)Nc2ccccn2)c1 the results were aSyn yeast inh 6.5%, FUS yeast rescue inactive, TDP43 rescue 17.8µM* and Abeta rescue inactive.
For Fc1cccc(COc2ccccc2C(=S)N2CCCC2)c1 the results were aSyn yeast inh 0.1%, FUS yeast rescue inactive, TDP43 rescue -4.6%[9.22 µM] and Abeta rescue inconclusive.
O=C(COC(=O)c1cc(-c2ccc(F)cc2)nc2ccccc12)NCC1CCCO1 (configuration not stated) was read as aSyn yeast inh 4.7%, FUS yeast rescue inactive, TDP43 rescue 14.1µM* and Abeta rescue inactive.
FC(F)(F)c1nc(=S)c2ccccc2[nH]1 was read as aSyn yeast inh -3.8%, FUS yeast rescue inactive, TDP43 rescue 10µM* and Abeta rescue inactive.
`COc1cc(-c2coc3c(C(=O)NCc4cccc(Cl)c4)cccc23)ccc1O` gave aSyn yeast inh inconclusive, FUS yeast rescue inconclusive, TDP43 rescue inconclusive and Abeta rescue inactive.
Screening COc1ccc([C@H]2CC(=O)C=C(c3ccc(OC)c(OC)c3)C2)cc1 returned aSyn yeast inh 0.1%, FUS yeast rescue inactive, TDP43 rescue 28.6% and Abeta rescue inactive.
`Cn1ccc(-c2ccccc2)c(C#N)c1=O` gave aSyn yeast inh -0.7%, FUS yeast rescue inactive, TDP43 rescue -1.4%[0.397 µM] and Abeta rescue inactive.
Screening CCCCn1c(SCc2nc3ccccc3s2)nc2cc(S(N)(=O)=O)ccc21 returned aSyn yeast inh -4.2%, FUS yeast rescue 22.4µM*, TDP43 rescue -24.3% and Abeta rescue inactive.
C[C@H](O)[C@@H]1C(=O)N2CCc3c([nH]c4ccccc34)[C@@H]2C[C@@H]1N(C)Cc1ccc(Cl)cc1 was read as aSyn yeast inh -1.5%, FUS yeast rescue inactive, TDP43 rescue inconclusive and Abeta rescue inactive.
For Clc1ccc(OCc2nc(-c3ccccn3)n[nH]2)cc1 the results were aSyn yeast inh inconclusive, FUS yeast rescue inactive, TDP43 rescue inconclusive and Abeta rescue inconclusive.
Screening COc1cccc(N2CCN(CC(=O)Nc3nnc(-c4ccccc4)s3)CC2)c1 returned aSyn yeast inh 10.3%, FUS yeast rescue inconclusive, TDP43 rescue inconclusive and Abeta rescue inconclusive.
For CC(C)C(=O)NC(c1cccc([N+](=O)[O-])c1)c1ccc2cccnc2c1O (configuration not stated) the results were aSyn yeast inh -39.4%, FUS yeast rescue inactive, TDP43 rescue 35.5µM* and Abeta rescue inactive.
For O=C(N/N=C/c1ccc(O)cc1)NC12CC3CC(CC(C3)C1)C2 the results were aSyn yeast inh -8.0%, FUS yeast rescue inactive, TDP43 rescue 11.2µM* and Abeta rescue inactive.
Screening O=C(C1CCCN(c2ncnc3c2nc2n3CCCCC2)C1)N1CCN(c2cccc(Cl)c2)CC1 (configuration not stated) returned aSyn yeast inh 5.2%, FUS yeast rescue inconclusive and TDP43 rescue 20µM*.
`COc1ccc(-c2nnc(-c3ccc(N(C)C)cc3)o2)cc1` gave aSyn yeast inh -21.0%, FUS yeast rescue inconclusive, TDP43 rescue -4.5% and Abeta rescue inactive.
For Cc1ccc(Cn2c(C)c3cnn(CC(=O)N4CCN(c5ccc(F)cc5)CC4)c(=O)c3c2C)cc1 the results were FUS yeast rescue inconclusive, TDP43 rescue 15.8µM* and Abeta rescue inactive.
Screening CC(C)Oc1ccc(C(=O)Nc2ccc(N3CCCCC3)cc2)cc1 returned aSyn yeast inh -3.1%, FUS yeast rescue inactive, TDP43 rescue -15.7% and Abeta rescue inactive.
For COc1ccc(C(=O)c2ccc(Cl)cc2)cc1 the results were aSyn yeast inh -13.3%, FUS yeast rescue inactive, TDP43 rescue -8.6% and Abeta rescue inactive.
Screening COc1ccc(NC(=O)CSc2nc3sc4c(c3c(=O)n2-c2ccc(OC)cc2)CCN(C)C4)cc1 returned aSyn yeast inh -0.6%, FUS yeast rescue inconclusive, TDP43 rescue 4.0% and Abeta rescue inactive.
CCCCCC(=O)NC(=S)Nc1ccc(Br)cc1C was read as aSyn yeast inh 0.0%, TDP43 rescue 22.8% and Abeta rescue inactive.
`Cc1ccc(OCC(=O)NNC(=O)c2ccc(NC(=O)C3CC3)cc2)c(C)c1` gave aSyn yeast inh -0.3%, FUS yeast rescue inactive, TDP43 rescue 11.4% and Abeta rescue inactive.
For CC(C)OC(=O)CCNc1n[nH]c(=O)[nH]c1=O the results were aSyn yeast inh -0.8%, FUS yeast rescue inactive, TDP43 rescue -12.0% and Abeta rescue inactive.
Screening CCCOc1ccc(C(=O)NNC(=S)NC(=O)c2ccco2)cc1 returned aSyn yeast inh -28.0%, FUS yeast rescue inactive, TDP43 rescue 6.31µM* and Abeta rescue inactive.
`CCOc1ccc(C(=O)NCC(=O)OCc2c(F)cccc2Cl)cc1OCC` gave aSyn yeast inh 0.3%, FUS yeast rescue inactive, TDP43 rescue -8.6% and Abeta rescue inactive.
Screening CCCCCCCCCCCCCCCC[n+]1cccc(C(=O)N(CC)CC)c1 returned aSyn yeast inh -10.0%, FUS yeast rescue 28.2µM*!, TDP43 rescue -17.9% and Abeta rescue inactive.

High-throughput results from PubChem.
